Measurements taken from PubChem BioAssay (NCI).
Where “and” joins values, the source holds several entries; their conditions need not be identical. Equal entries are not always repeated. Compounds without any hit were thinned out: in the full panel of roughly 83,000, 20% have a hit.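 How to read the values: 0–100, growth inhibition (40 = 60% inhibited); 0, no net growth; -100 to 0, cell death (-40 = 40% of starting cells died; -100 = all dead).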

What was measured:
Test in all cases: NCI-60 one-dose screen, 48 h (100 = growth as untreated, 0 = no growth, -100 = all killed)
Conditions in all cases: 10 µM unless noted; active = growth percent below 10; inactive = the rest
HCT-15 colon = system: HCT-15 colon
HT29 colon = system: HT29 colon
SNB-75 CNS = system: SNB-75 CNS
SNB-19 CNS = system: SNB-19 CNS
U251 CNS = system: U251 CNS
PC-3 prostate = system: PC-3 prostate
SK-MEL-5 melanoma = system: SK-MEL-5 melanoma
LOX IMVI melanoma = system: LOX IMVI melanoma
SK-MEL-28 melanoma = system: SK-MEL-28 melanoma
UACC-62 melanoma = system: UACC-62 melanoma

Measured: growth

NC1=NC(c2ccccc2)N=C(Nc2ccccc2)N1 (stereo unspecified)
inactive: HCT-15 colon 102% and 98.9% | HT29 colon 62.4% and 60.7% | SNB-75 CNS 53.1% and 12.8% | SNB-19 CNS 67% and 76% | U251 CNS 42.8% and 44.5% | PC-3 prostate 65.1% and 70.9% | SK-MEL-5 melanoma 69.6% and 35.6% | LOX IMVI melanoma 85.8% and 83% | SK-MEL-28 melanoma 87.8% and 102%

CCOC(=N)c1ccc(C(=N)OCC)cc1
inactive: HCT-15 colon 96.4% | HT29 colon 101% | SNB-75 CNS 103% | SNB-19 CNS 91.4% | PC-3 prostate 103% | SK-MEL-5 melanoma 95.7% | UACC-62 melanoma 96.8% | LOX IMVI melanoma 98.1% | SK-MEL-28 melanoma 101%

COc1ccc2oc3c(ccc[n+]3C)c(=O)c2c1
inactive: HCT-15 colon 100% | HT29 colon 96.6% | SNB-75 CNS 100% | SNB-19 CNS 97.9% | U251 CNS 93.6% | PC-3 prostate 93.1% | SK-MEL-5 melanoma 99.4% | LOX IMVI melanoma 99.9% | SK-MEL-28 melanoma 103%

C#CCOC(=O)C(N)CS (stereo unspecified)
inactive: HCT-15 colon 100% | HT29 colon 110% | SNB-75 CNS 81.9% | SNB-19 CNS 99.7% | U251 CNS 101% | PC-3 prostate 90.5% | SK-MEL-5 melanoma 104% | LOX IMVI melanoma 101% | SK-MEL-28 melanoma 94.9%

O=[N+]([O-])c1ccc(N/N=C/C2CCCCCC2)c([N+](=O)[O-])c1
inactive: HCT-15 colon 89.1% | HT29 colon 100% | SNB-75 CNS 117% | SNB-19 CNS 102% | PC-3 prostate 79.7% | SK-MEL-5 melanoma 96.9% | UACC-62 melanoma 81% | LOX IMVI melanoma 89.2% | SK-MEL-28 melanoma 99.7%

Oc1cccnc1CN1CCOCC1
inactive: HCT-15 colon 105% and 104% | HT29 colon 97.7% and 106% | SNB-75 CNS 88.9% and 81.5% | SNB-19 CNS 101% and 98.9% | U251 CNS 104% and 102% | PC-3 prostate 93.9% and 96.3% | SK-MEL-5 melanoma 106% and 98.4% | LOX IMVI melanoma 93.1% | SK-MEL-28 melanoma 107% and 105%

S=c1ccc2ccccc2[nH]1
inactive: HCT-15 colon 102% and 113% | HT29 colon 96% and 100% | SNB-75 CNS 94.9% and 85.8% | SNB-19 CNS 99.3% and 96.6% | PC-3 prostate 86.3% and 96.4% | SK-MEL-5 melanoma 100% and 104% | UACC-62 melanoma 100% and 97.8% | LOX IMVI melanoma 102% and 103% | SK-MEL-28 melanoma 109% and 103%

CCc1ccc(OC(=O)CCl)cc1
inactive: HCT-15 colon 107% | HT29 colon 107% | SNB-75 CNS 89.7% | SNB-19 CNS 108% | PC-3 prostate 98.3% | SK-MEL-5 melanoma 105% | UACC-62 melanoma 106% | LOX IMVI melanoma 93.3% | SK-MEL-28 melanoma 98.4%

CCCC(=O)Oc1ccc2ccccc2c1
inactive: HCT-15 colon 109% | HT29 colon 103% | SNB-75 CNS 105% | SNB-19 CNS 101% | PC-3 prostate 73.1% | SK-MEL-5 melanoma 97.3% | UACC-62 melanoma 100% | LOX IMVI melanoma 101% | SK-MEL-28 melanoma 114%

O=C(O)C(Cc1ccc(OS(=O)(=O)Cc2ccccc2)cc1)NS(=O)(=O)Cc1ccccc1 (stereo unspecified)
inactive: HCT-15 colon 99.5% and 108% | HT29 colon 101% and 119% | SNB-75 CNS 85.7% and 94.9% | SNB-19 CNS 96.6% and 105% | PC-3 prostate 123% and 101% | SK-MEL-5 melanoma 97.5% and 108% | UACC-62 melanoma 108% and 97.9% | LOX IMVI melanoma 98% | SK-MEL-28 melanoma 108% and 116%

CSc1nc(N)c(N)c(N)n1
inactive: HCT-15 colon 111% | HT29 colon 88.8% | SNB-19 CNS 100% | U251 CNS 95.8% | PC-3 prostate 71.4% | SK-MEL-5 melanoma 101% | LOX IMVI melanoma 101% | SK-MEL-28 melanoma 113%

CCn1c2ccc(N(C)C)cc2c2cc(N(C)C)ccc21
inactive: HCT-15 colon 112% | HT29 colon 78.9% | SNB-19 CNS 102% | U251 CNS 93.9% | PC-3 prostate 72.9% | SK-MEL-5 melanoma 97.6% | UACC-62 melanoma 91.9% | LOX IMVI melanoma 96.8% | SK-MEL-28 melanoma 98.9%

COC(=O)c1nc(N)nc(C(=O)OC)c1C(=O)c1cccc2ccccc12
inactive: HCT-15 colon 102% | SNB-75 CNS 104% | SNB-19 CNS 103% | U251 CNS 108% | PC-3 prostate 97% | SK-MEL-5 melanoma 98.9% | UACC-62 melanoma 97.2% | LOX IMVI melanoma 95.3% | SK-MEL-28 melanoma 106%

COc1ccc2nccc(Cl)c2c1
inactive: HCT-15 colon 109% | HT29 colon 104% | SNB-19 CNS 103% | U251 CNS 97.6% | PC-3 prostate 95.3% | SK-MEL-5 melanoma 102% | UACC-62 melanoma 89.6% | LOX IMVI melanoma 97.9% | SK-MEL-28 melanoma 110%

CC1OS(=O)OC1C (stereo unspecified)
inactive: HCT-15 colon 94% and 98.6% | HT29 colon 88.7% and 104% | SNB-75 CNS 92.6% and 94.7% | SNB-19 CNS 101% | PC-3 prostate 100% and 97.5% | SK-MEL-5 melanoma 99.9% and 98% | UACC-62 melanoma 95.5% and 89.8% | LOX IMVI melanoma 94.1% and 91.6% | SK-MEL-28 melanoma 109% and 103%

CCCCCCC(C)CC1=C(O)c2ccccc2C(=O)C1=O (stereo unspecified)
inactive: HCT-15 colon 28.4% | HT29 colon 66.6% | SNB-19 CNS 46% | U251 CNS 46.3% | PC-3 prostate 33.9% | SK-MEL-5 melanoma 11.9% | UACC-62 melanoma 29.9% | LOX IMVI melanoma 10.2% | SK-MEL-28 melanoma 64.4%

Cc1cc(=NO)cc(C)n1O
inactive: HCT-15 colon 113% | HT29 colon 114% | SNB-19 CNS 103% | U251 CNS 113% | PC-3 prostate 102% | SK-MEL-5 melanoma 112% | LOX IMVI melanoma 99.9% | SK-MEL-28 melanoma 112%

O=C(OCc1ccccc1)c1ccccc1
inactive: HCT-15 colon 114% and 103% | HT29 colon 114% and 87.8% | SNB-19 CNS 101% and 92.1% | U251 CNS 99.8% and 105% | PC-3 prostate 107% and 85.4% | SK-MEL-5 melanoma 104% and 101% | UACC-62 melanoma 92.6% and 102% | LOX IMVI melanoma 96.2% | SK-MEL-28 melanoma 106% and 120%

O=[N+]([O-])c1cccc(N=Cc2ccccc2)c1
inactive: HCT-15 colon 105% | HT29 colon 101% | SNB-75 CNS 96.7% | SNB-19 CNS 118% | PC-3 prostate 90.6% | SK-MEL-5 melanoma 104% | LOX IMVI melanoma 102% | SK-MEL-28 melanoma 122%

CC(=O)Nc1ccc2oc(=O)ccc2c1
inactive: HCT-15 colon 107% | HT29 colon 106% | SNB-19 CNS 102% | U251 CNS 108% | PC-3 prostate 100% | SK-MEL-5 melanoma 97.8% | UACC-62 melanoma 93.9% | LOX IMVI melanoma 99.7% | SK-MEL-28 melanoma 115%

C(=N\OCCc1ccccc1)/c1ccccn1
inactive: HCT-15 colon 95% and 104% | HT29 colon 112% and 97.7% | SNB-19 CNS 108% and 103% | U251 CNS 103% and 92.2% | PC-3 prostate 112% and 104% | SK-MEL-5 melanoma 113% and 111% | UACC-62 melanoma 110% and 107% | LOX IMVI melanoma 122% and 101% | SK-MEL-28 melanoma 114% and 112%

OC1CCCN(Cc2ccccc2)C1 (stereo unspecified)
inactive: HCT-15 colon 116% | HT29 colon 102% | SNB-19 CNS 92.2% | U251 CNS 120% | PC-3 prostate 97.4% | SK-MEL-5 melanoma 102% | UACC-62 melanoma 91.1% | LOX IMVI melanoma 96.5% | SK-MEL-28 melanoma 108%

CCCCOC1NC(=O)NC(=O)C1(F)C(=O)OCC (stereo unspecified)
inactive: HCT-15 colon 70% and 48.2% | HT29 colon 74.1% and 52.3% | SNB-19 CNS 101% and 82.6% | U251 CNS 91.6% | PC-3 prostate 88.4% and 85.6% | SK-MEL-5 melanoma 81% and 66.9% | LOX IMVI melanoma 73.5% and 52.5% | SK-MEL-28 melanoma 83.4% and 70.7%

O=C(c1ccncc1)c1c(Cc2ccccc2)ccc2ccccc12
inactive: HCT-15 colon 91.5% | HT29 colon 84.9% | SNB-19 CNS 96.7% | U251 CNS 88.8% | PC-3 prostate 83% | SK-MEL-5 melanoma 80.1% | UACC-62 melanoma 66.3% | LOX IMVI melanoma 90.8% | SK-MEL-28 melanoma 90.2%

COCCCNC1=C(C#N)C(=O)NC(c2cccs2)S1 (stereo unspecified)
inactive: HCT-15 colon 98.2% | HT29 colon 99.9% | SNB-19 CNS 94.4% | U251 CNS 100% | PC-3 prostate 100% | SK-MEL-5 melanoma 95.3% | UACC-62 melanoma 91.7% | LOX IMVI melanoma 105% | SK-MEL-28 melanoma 113%
